Reference: the supplement of paper PMC3334620
The full ranking holds about 33,000 sequences; the median of “E-score (-0.5 to 0.5)” is about -0.016, and the highest 2% start at about 0.3. The sample as a whole holds a higher share of the highest values than the screen did.

These sequences were tested against T1, Yer184c (UniProt P39961) (assay: PBM E-score (8-mer binding enrichment) (E-score (-0.5 to 0.5)); higher = stronger / more preferred TF binding). Conditions: protein concentration: 100 nM; construct: GST-full length.
T1 sequence: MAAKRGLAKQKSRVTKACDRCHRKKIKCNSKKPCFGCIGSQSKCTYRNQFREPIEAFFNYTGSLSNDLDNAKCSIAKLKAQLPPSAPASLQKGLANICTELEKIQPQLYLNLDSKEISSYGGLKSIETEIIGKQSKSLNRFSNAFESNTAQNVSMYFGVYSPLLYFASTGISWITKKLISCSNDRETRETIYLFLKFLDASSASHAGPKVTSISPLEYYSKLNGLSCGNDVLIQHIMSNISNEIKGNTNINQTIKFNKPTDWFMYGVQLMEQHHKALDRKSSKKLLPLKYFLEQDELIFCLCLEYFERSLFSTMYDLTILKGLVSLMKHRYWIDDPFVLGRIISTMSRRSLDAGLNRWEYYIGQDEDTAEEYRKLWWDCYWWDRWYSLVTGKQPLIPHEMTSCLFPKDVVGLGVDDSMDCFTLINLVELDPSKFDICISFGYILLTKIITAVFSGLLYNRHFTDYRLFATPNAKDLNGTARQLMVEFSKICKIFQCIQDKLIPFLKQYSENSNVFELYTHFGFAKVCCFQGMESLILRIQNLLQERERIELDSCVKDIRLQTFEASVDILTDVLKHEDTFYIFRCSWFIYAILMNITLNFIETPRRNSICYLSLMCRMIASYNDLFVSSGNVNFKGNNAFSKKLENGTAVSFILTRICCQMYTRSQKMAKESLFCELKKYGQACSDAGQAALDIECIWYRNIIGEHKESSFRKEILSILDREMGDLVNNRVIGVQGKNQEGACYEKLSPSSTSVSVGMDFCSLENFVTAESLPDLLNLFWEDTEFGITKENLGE
In short: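 Each ungapped eight-base word and its reverse complement, pooled, received an E-score from the Universal PBM Analysis Suite. Underlying scans, normalised with masliner, recorded fluorescent anti-GST bound to GST-tagged yeast transcription factors. These were applied at about 100-200 nM to universal all-10-mer Agilent arrays double-stranded by primer extension.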

Sequence	PBM E-score
CTAACGGA	0.284
CCGAGCGC	0.361
GCTGCGAA	0.0893
CTATCCGA	0.119
ATTCGGTG	0.155
CACTGTCC	0.0762
AATTCCAT	0.0965
TACGTCTA	-0.127
AGTTAGTG	0.00554
AGCTGAGG	-0.11
TGTCCAAA	0.143
TACAGTCA	-0.0508
AGTGCCTG	-0.132
AGGAGATA	-0.134
CCGATGCA	0.157
AAATGATC	-0.0261
ATTCTCGG	0.345
CATCTCCC	-0.0754
AAGCACCA	-0.224
GCGAGAAA	-0.0014
ATGCCGGA	0.36
CTCTAGTC	-0.244
CGCTTTAC	-0.137
ACGGAACG	0.212
CAGTCCCA	-0.171

Sequence	PBM E-score
ACGTTCCG	0.0307
GGCGCCAA	-0.0615
GCGGCCGA	0.242
CATGAGGG	-0.212
GGCGCCGA	0.337
TGCCGAAA	0.371
GCCGTAGC	0.045
AGTGAGCA	-0.0113
GCAGTACA	-0.0532
TGCCGACA	0.222
ACGGCCGC	0.244
AAGCGACA	-0.0772
CCTTGGAA	0.00859
GCGGGGAA	-0.0187
ATTTCCTG	0.186
ATTCCTGG	-0.138
AGAGATCT	-0.168
ACCCGAAT	0.104
ACACTAGC	-0.101
AATGTTCG	0.0469
ATTTCCCG	0.328
CACCCGGA	0.237
ATGCGTGA	0.0231
GTTAGCTA	-0.119
GTCCGGCA	0.285

Sequence	PBM E-score
AAAGCCGG	0.351
ACACTGGA	0.0234
AGGCAAGA	-0.112
AAATTATA	0.205
AGAGGTTA	-0.0189
AGGACAAG	-0.102
CCAGCCGA	0.205
AACGCCGT	0.119
AGTTTCCG	0.392
CGGCACCG	0.346
GATTCGCA	0.131
CACGGGGC	-0.0464
AATGTTAT	0.184
GACATTGC	-0.175
AAGAAATT	0.346
CCATTAAG	-0.0869
AAGTAGCC	-0.0314
GTCGAGAA	-0.0535
AGCCGAAT	0.392
CGGGGAAG	0.0845
AAGCCGAA	0.389
ATGGAGAG	-0.0917
AATGCCCG	-0.121
CGGCATTA	0.416
GAGCCAAA	-0.115

Sequence	PBM E-score
CAGCTTCG	-0.0525
ATCCTCGG	0.218
ATCAGGAT	0.115
GCCTGCTA	-0.0406
AACCGGAC	0.212
GCGGTTGA	0.113
CAGGCCCA	-0.211
ATCCGGTA	0.206
GACTAGTA	-0.12
AACCGAGT	0.0155
ATTCTCGC	-0.192
ATCGGCGC	0.275
CCGGCCCA	0.181
AATAATAG	0.00819
AGGATAGA	0.0167
AACGGATG	0.197
ATAAAACC	-0.0255
TCGGCGAA	0.294
TGGGCTAA	-0.147
CGATGGTA	-0.146
CAAGCCGG	0.327
GAGAGCGC	-0.218
CGCCGAAC	0.345
GCTAGGAA	0.0829
ATTCCCAC	-0.171

Sequence	PBM E-score
CCGTCCAG	0.122
CCACCGGA	0.346
TACGAAGA	0.05
CCTGTAGA	-0.094
CCGGCACC	0.352
GACTGCCC	-0.309
CCCGAAGA	0.105
CATCTTGC	0.0249
ACATCGGA	0.223
CCTTCGCA	-0.0813
AAGGAAAT	0.107
CCTGGAGA	-0.035
AAGTGGGA	0.034
CAAATTAA	0.0386
ACGCGACA	-0.0168
ACTCGGCG	0.325
CATCCGAC	0.247
AAAGCCGC	0.188
GTCAAGAA	0.0525
ACAGTAAG	-0.0845
TCCCGGGA	0.337
AAGCAGAC	-0.195
GAGTGCAC	-0.0537
TAAAGCGA	0.0559
CCGAACCG	0.329

Sequence	PBM E-score
CGCGTTGA	-0.00366
AATCCGCA	0.101
CAAACAAG	0.0388
TGTTGTAA	0.148
AAGGATAT	0.0287
ACGGATCA	0.248
ATAATATA	0.323
CACTCGGC	0.331
AAGAGGAA	0.23
GTAACTCA	-0.0122
CCGAACGG	0.325
CCGTCAAA	0.0576
AGCTGGAC	-0.0983
AAGGTTGG	-0.24
TAAGCTAA	0.138
CCTGCTGC	-0.143
CAGCCGTA	0.142
TATTCGGA	0.356
TAACCATA	-0.0927
CTGGTGTA	-0.234
ATCCGGCA	0.296
ACTAGGAA	-0.177
CATCCGGA	0.375
GACCGAAC	0.33
AAGTGATA	-0.118

Sequence	PBM E-score
TTCGGAAA	0.402
CGGAACAA	0.39
CCGTTCCG	0.304
AAGCCGGC	0.374
CCTGGTTC	-0.0462
GACCATCC	-0.237
CGCCCGGC	0.213
GCCGGGAA	0.331
CTATATAA	0.0877
CTTTACCC	0.00954
AACCGCGT	0.168
AATCGGGA	0.0709
ATTGGTAG	-0.0488
ATAACGGA	0.278
AGGCTTAC	-0.0812
ATTTTTAA	0.333
AAGGCCGG	0.318
ACTTCCGC	0.166
CGGCCGAA	0.415
CTCTCCCA	-0.211
GCCGAGAC	0.327
AGATCGGA	0.34
AGGAATAC	-0.0183
ACCCAATC	-0.00791
GAAGCGTA	-0.0311

Sequence	PBM E-score
GGCGGCGA	0.0554
TCTAACCA	0.0158
CAGCGTAC	-0.147
AGCTCCGC	0.127
CACGCCGA	0.153
AGGCCGAC	0.0134
ATATGGTG	-0.0255
TACTGTCA	-0.0937
CGGCATGC	0.272
CAATTCCG	0.315
AGGGGCTC	-0.341
AGGGCAAC	-0.00172
CGGATCAC	0.277
TAGCAGAA	0.0545
ATCGCGGA	-0.00991
GTTCCGGA	0.438
CAACCGCC	-0.042
ACGGAAAG	0.231
CCGGACAC	0.286
AATTAATA	0.407
CTTGGTCC	0.0693
CTTCCGAC	0.173
GTCTCGCA	-0.0807
CCTCAGCG	0.0964
GGGAGATA	-0.161

Sequence	PBM E-score
ACTCCGTG	0.1
AAATAAAA	0.0817
ATAAGATC	-0.0275
AATGGGTC	-0.184
ATGTATGC	0.0572
CCGGCCGA	0.431
AAACTCCG	0.319
ACTTCTAG	-0.28
AGACCCAA	-0.134
CCTCTTCG	-0.00118
CGGGAAGA	0.315
GCGGAAAA	0.216
GGGATATA	0.0967
TCAGGAAA	0.112
CCGAACGC	0.274
AGCCGCGG	0.419
GCCGAGTA	0.262
CAATTTGC	-0.0817
AAGCGCTA	0.0496
AAGCCGGT	0.258
GGGCGACC	-0.167
AACCGGGC	0.187
CCGGCCGC	0.304
CGGCTCAG	0.337
GATCGGGC	0.00638

Sequence	PBM E-score
GATCCGGC	0.354
CGGGACGC	-0.0137
CTAGCAGC	-0.0845
AGGCTTTA	-0.154
ACCGCGGA	0.314
CGGGTATA	0.196
ATATCACC	0.093
GCCCGAAC	0.0908
AACAACGG	0.175
AAGCCGTA	0.224
GACAAAAC	0.0933
ACGAAATA	0.11
CGATAGCA	-0.114
CCCCGGAG	0.135
CAGCCGCA	-0.134
CATCCGAA	0.338
TACCGGAA	0.409
CGATTCAA	-0.0538
CTCGGCGA	0.399
CGATGTGC	-0.101
ATTCGATC	0.111
AAGCCGAT	0.356
AGGCTCAC	-0.273
AGCCGATA	0.142
GCCGGCAC	0.422

Sequence	PBM E-score
CAGTATAC	-0.0142
CTTCCGCA	0.068
ATTCCGGC	0.393
CACCAAAG	0.0906
ACAGAACT	0.116
ACCCGCGA	-0.0511
GAGCACCC	-0.141
ACAGCCGG	0.343
ACCCGGCT	0.22
ATCCGTTC	0.29
CGTCGGAA	0.24
TGGATAAA	0.18
CCCTTGAA	-0.0291
CCACAAGC	-0.273
ACGGCACA	0.0865
CGGTGGTC	-0.0197
TTATTAAA	0.233
AATTTATA	0.24
CCCACAGA	-0.227
TAACGGAA	0.298
CCCGAAAA	0.263
GGGGTACA	-0.111
AAACCCAC	0.0014
ATATCCGG	0.374
ACATACCA	-0.12

Sequence	PBM E-score
ATATGATA	0.325
ACGAACTA	0.157
CACCTCAG	-0.236
AAGCCGGA	0.411
AAACGGTA	0.163
TATCGGCA	0.213
CGGAACAC	0.356
TCGCCGCA	0.0686
ACCGCGGT	0.195
CAGTCGCG	-0.189
GATGCCGC	0.106
ACTGGGCA	-0.199
TATCTGAA	0.108
GTGCACAA	-0.028
CGGAAACA	0.314
CCGCCGAA	0.313
TACCCGGA	0.354
GCTCTTCA	-0.187
AACCGACG	0.189
CCTTCGGA	0.327
CTGAAATC	0.0356
CGGATGAA	0.351
ACGAAAAG	0.187
AGTTCGAT	-0.0396
AGGGAACC	-0.101

Sequence	PBM E-score
CCGAACAG	0.216
AAATGCCG	0.353
AACCGAAT	0.199
CACCGGCC	0.177
AACGGAAG	0.179
AATAATTA	0.299
AACCGAAG	0.259
AGACTAAG	-0.0179
ATCGCCGC	0.206
GAAATTAA	0.337
CATCGCAG	-0.28
GCGGCACC	0.23
TAATATAA	0.339
CCTTGCCG	0.124
GCTGGAAA	0.133
CGTAGCTC	-0.0585
CGACAGTC	-0.182
CGATATTA	0.343
ACCGAAAC	0.264
CAATCCTC	-0.113
ATTTTAAA	0.331
CGAGCTCG	0.308
ACGCCGGG	0.21
CGATGCTA	0.084
ACAACGTC	-0.0597

Sequence	PBM E-score
GCGAATAA	0.0477
CAACTTTC	0.0846
ATTTCCGG	0.445
GTTGTACA	0.277
ATCCACTC	-0.00405
ATTGTCCA	0.143
CATCGGAC	0.174
ACGGCTTC	0.0891
CGGATGGA	0.207
CACGGCCA	0.131
TCCGCGAA	0.234
TACTAGTA	0.338
ATCCCGGA	0.274
GATTGATA	0.0572
GACGGCGA	-0.034
CCCGAGAA	0.234
CAGCTACC	-0.113
ACCTCTAA	0.0296
CTTTAGTA	-0.0339
CACACCGG	0.0348
AACTCCGT	0.222
ATCAATGA	0.2
ACGGACCG	0.193
ACCGTAAA	0.0422
